An excerpt weighted towards active compounds, which were near 1.8% of everything screened.
Myeloid diff 2: induction of myeloid progenitor differentiation, primary screen, cell-based, flow cytometry, MLPCN library; ER-HoxA9 myeloid progenitors, lysozyme-GFP differentiation; calls only at 10 µM; hit rate 1% among 360,000; AID 624256, 2012;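 active = normalized GFP-positive differentiation at or above the plate's own cutoff, the solvent-only control mean plus 3 SD; inconclusive = no clear call, values can overlap the other calls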;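 note: cells exposed to compound for four days before flow analysis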
ABCB6 inh MLPCN: ABCB6 transporter inhibitors, primary screen, K562-ABCB6 cells, flow cytometry, MLPCN library; AID 602162, 2011; hit rate 0.19% among 360,000; K562-ABCB6 porphyrin accumulation, 1 h; active compounds read low; fluorescence ratio to DMSO, % at 10 µM;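 active = fluorescence ratio to DMSO below 75%, the collection mean minus 3 SD; inconclusive = too few cells collected in the well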;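 note: signal is porphyrin accumulated inside mitochondria; lower ratio means ABCB6 inhibition with less porphyrin fluorescence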
Target sequence (Q9NP58 whole entry, looked up): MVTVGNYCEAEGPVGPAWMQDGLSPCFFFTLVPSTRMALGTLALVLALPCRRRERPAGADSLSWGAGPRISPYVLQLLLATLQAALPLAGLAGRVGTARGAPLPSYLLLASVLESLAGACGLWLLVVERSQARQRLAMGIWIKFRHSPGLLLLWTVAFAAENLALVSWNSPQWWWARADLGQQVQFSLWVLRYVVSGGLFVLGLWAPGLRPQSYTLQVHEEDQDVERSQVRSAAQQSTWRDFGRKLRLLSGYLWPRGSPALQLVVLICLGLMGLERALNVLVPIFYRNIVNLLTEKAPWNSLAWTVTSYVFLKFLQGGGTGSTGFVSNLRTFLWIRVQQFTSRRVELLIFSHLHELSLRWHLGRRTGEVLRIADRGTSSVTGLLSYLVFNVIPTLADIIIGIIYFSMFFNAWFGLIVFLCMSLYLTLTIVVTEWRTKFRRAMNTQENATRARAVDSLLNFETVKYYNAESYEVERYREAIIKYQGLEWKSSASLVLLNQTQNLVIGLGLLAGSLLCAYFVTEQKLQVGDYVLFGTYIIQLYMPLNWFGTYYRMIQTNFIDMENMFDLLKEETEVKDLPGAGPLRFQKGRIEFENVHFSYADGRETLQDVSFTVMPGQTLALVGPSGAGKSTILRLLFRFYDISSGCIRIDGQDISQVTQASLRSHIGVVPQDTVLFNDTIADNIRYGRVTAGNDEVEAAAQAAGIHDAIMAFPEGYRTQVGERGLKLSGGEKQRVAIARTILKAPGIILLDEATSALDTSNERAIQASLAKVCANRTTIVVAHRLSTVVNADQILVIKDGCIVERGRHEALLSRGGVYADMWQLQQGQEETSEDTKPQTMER
Granule exo inh: LAMP-1 surface exposure blockers, TALL-104 cells – cell-based, flow cytometry, MLPCN library, primary screen. inhibition, % at 10 µM. TALL-104 LAMP-1 surface exposure; cells stimulated with thapsigargin and PMA. hit rate 0.66% among 360,000. AID 651702, 2012;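 active = inhibition above about 55%, limit read from the data; inconclusive = no clear call, values can overlap the other calls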
Myeloid diff: inducers of myeloid progenitor differentiation, confirmation, cell-based, GFP/Mac1 flow cytometry, cherry pick 01; shares compounds with Myeloid diff 2; ER-HoxA9 myeloid progenitors, GFP/Mac1 double-positive flow; calls only; hit rate 2% among 2,300; AID 651706, 2012;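 active = share of green or green-and-red cells above 9 and 9% in run 1 or 4 and 3% in run 2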
GFP autofluor: flagged as fluorescent in myeloid differentiation counter-screen; shares compounds with Myeloid diff 2; ER-HoxA9 myeloid progenitors, no estrogen, GFP autofluorescence flow cytometry; vehicle wells 0%, positive control 100%; fluorescence response, % (test concentration not listed); hit rate 7.4% among 2,300;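 active = over 5% cells positive for green fluorescent reporter, or over 2% positive for both it and APC stain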
Calls only; . = inactive; ? = inconclusive; / = no result shown; + = active, no number.

SMILES	Myeloid diff 2	ABCB6 inh MLPCN	Granule exo inh	Myeloid diff	GFP autofluor
Cc1cc(=O)[nH]c2c1cnn2C(C)c1ccccc1 (stereo unspecified)	.	.	.	/	/
COc1cccc(-c2csc(N3CCN(CC(=O)NNC(=O)c4ccc(Cl)cc4)CC3)n2)c1	.	.	.	.	.
CCN(CC)CCOC(=O)c1ccc(N/C=C(/C#N)c2nc(-c3cc4ccccc4oc3=O)cs2)cc1	.	.	.	/	/
Cc1cccc(C(=O)NNC(=O)c2ccc3ccccc3c2)c1	.	.	.	/	/
CCC1(c2ccc(Cl)cc2)NC(=O)N(CC(=O)NC2CCCCCC2)C1=O (stereo unspecified)	.	.	.	/	/
CCN1C(=O)[C@@H]2[C@@H]3CN(S(=O)(=O)c4ccc(C)cc4)[C@@H](c4ccccc4)[C@@H]3C(=O)C[C@@H]2C1=O	.	.	.	/	/
N#CC1=C(SCC(=O)c2cc3ccccc3oc2=O)NC(=O)C(C#N)C12CCCC2 (stereo unspecified)	.	.	.	.	.
COc1cc(OC)c(OC)cc1/C=N/NC(=O)c1ccc(CSc2nc(C)cc(C)n2)cc1	+	.	.	.	.
COc1ccc(Br)c(-c2nc(CS(=O)(=O)c3ccc(F)cc3)no2)c1	.	.	.	.	.
COc1cc(/C=C2\SC(=S)N(CCC(=O)N3CCN(C)CC3)C2=O)cc(OC)c1OC	+	.	.	.	.
COc1c(C(CC(C)C)OC(C)=O)ccc2c1C(=O)OCc1cc(C)cc(O)c1O2 (stereo unspecified)	.	.	.	/	/
CC1CCN(c2ccc3c(c2)S(=O)(=O)c2cccc(C(=O)NC4CCCCC4)c2C3=O)CC1	+	.	.	.	.
CCn1c(Sc2ccc([N+](=O)[O-])cn2)nnc1-c1ccco1	.	.	.	.	.
COc1ccc(OC2C(=O)N(Cc3ccc(F)cc3)C2c2cc(OC)c(OC)c(OC)c2)cc1 (stereo unspecified)	.	.	.	/	/
CCCS(=O)(=O)NC(=O)C1(C)CCN(C(=O)c2cccc(C(F)(F)F)c2)C1 (stereo unspecified)	+	.	.	.	.
CS(=O)(=O)N1CCN(CC(=O)NC2CCCCC2)CC1	.	.	.	/	/
Cc1cccc(C)c1-n1nnnc1C1(C)CCC(=O)N1Cc1cccc(C(F)(F)F)c1 (stereo unspecified)	.	.	.	/	/
COc1ccc(NC(=S)N2CCN(C(c3ccccc3)c3ccccc3)CC2)c(OC)c1	.	.	.	/	/
CCCC(=O)C1=C(O)C(C(=O)OC)C(C)(C)CC1=Nc1ccccc1 (stereo unspecified)	.	.	.	.	.
CCN1C(=S)SC(=O)C1=C1C=C(C)N(CCO)C(C)=C1	.	.	.	.	.
COC(=O)c1ccc(NC(=O)c2cc(-c3ccccn3)nc3ccccc23)cc1	+	.	.	.	.
Cc1ccc(CC(CC(=O)O)C(=O)NC2CCCCC2)cc1 (stereo unspecified)	+	.	.	.	.
Cc1ccc2nsnc2c1NC(=O)c1ccc([N+](=O)[O-])o1	+	.	.	.	.
COc1cc(NC(=O)CSc2ncnc3c2cnn3Cc2ccccc2)cc(OC)c1	.	.	.	/	/
C=CCn1c(=N)n(CC(=O)c2cccc([N+](=O)[O-])c2)c2ccccc21	.	.	.	/	/
SMILES	Myeloid diff 2	ABCB6 inh MLPCN	Granule exo inh	Myeloid diff	GFP autofluor
CNCC[C@H](Oc1cccc2ccccc12)c1cccs1	.	.	.	.	.
CC(=O)c1cccc(OCC(=O)Nc2cccc(C(=O)Nc3c(C)n(C)n(-c4ccccc4)c3=O)c2)c1	.	.	.	/	/
COc1ccc(OC)c(CCNC(=O)Cn2ccc3cc(S(=O)(=O)N4CCCC4)ccc32)c1	.	.	.	/	/
CCCc1cc(=O)[nH]c(SCC(=O)Nc2ccccc2C#N)n1	.	.	.	.	.
CCC(=O)Nc1ccc2c(c1)OCCO2	.	.	.	/	/
CC1SC(C)C(=O)N(CC(=O)Nc2ccc([N+](=O)[O-])cc2)C1=O (stereo unspecified)	.	.	.	/	/
O=C1C=C(c2ccc(C(=O)O)cc2)C[C@@H](c2ccc(F)cc2)C1	.	.	.	/	/
Oc1ccc(Cl)cc1CNCc1ccc(F)c(F)c1	.	.	.	/	/
CC1(C(=O)NS(=O)(=O)c2ccc(Br)cc2)CCN1C(=O)Cc1ccsc1 (stereo unspecified)	.	.	.	/	/
CCOC(=O)c1c(-c2ccccc2)oc2ccc(O)c(CN(C)C)c12	.	.	.	/	/
Cc1cc(-c2nnc(CCC(=O)NC(C)(C)C34CC5CC(CC(C5)C3)C4)o2)no1	.	.	.	/	/
O=C1C2CC=CCC2C(=O)N1Cc1ccccc1 (stereo unspecified)	.	.	.	/	/
Cn1cc(-c2csc(C(O)c3ccc(F)c(F)c3)n2)cn1 (stereo unspecified)	.	.	.	/	/
Nc1c(-c2ccc(F)c(F)c2)nc2ncccn12	.	/	.	/	/
CCOc1ccc(NC2=CC(=O)C(=O)c3ccccc32)cc1	?	.	.	/	/
CCOC(=O)C1=C(c2ccccc2)NC(=O)NC1c1ccc(OC)c(OC)c1 (stereo unspecified)	.	.	.	/	/
Nc1ncnc2c1ncn2[C@@H]1O[C@H](CNC(=O)[C@@H](N)CO)[C@@H](O)[C@H]1O	.	.	.	/	/
CCOC(=O)c1ccc(NC(=O)Nc2cccc(C)n2)cc1	.	.	.	/	/
O=C(Nc1ccncc1)C1(c2ccccc2)CCCC1	.	.	.	/	/
CCc1c(Cl)nc(N)nc1Nc1ccccc1C	.	.	.	/	/
COc1ccccc1/C=C/C1(C(=O)NC2CCCC2)CC(=O)N1c1ccccc1 (stereo unspecified)	+	.	.	.	.
CCC(CO)Oc1cc(NCc2ccc(Cl)cc2)c2ncn(C(C)C)c2c1 (stereo unspecified)	.	.	.	.	.
COc1ccc(NC(=O)[C@@H]2CC=C[C@@H]3CCN(Cc4ccc(Cl)c(Cl)c4)C(=O)[C@@H]32)cc1	.	.	.	/	/
FC(F)(F)c1nnc2ccc(-n3ccnc3)nn12	.	.	.	/	/
COc1ccc(C(=O)c2oc3ccc(OC)cc3c2N)cc1	.	.	.	/	/
SMILES	Myeloid diff 2	ABCB6 inh MLPCN	Granule exo inh	Myeloid diff	GFP autofluor
Nc1nnc(N)c2ccccc12	+	.	.	.	.
COc1ccc(OC)c(S(=O)(=O)N2CCC(C(=O)NCc3ccccc3)CC2)c1	.	.	.	.	.
O=C(Cc1ccc([N+](=O)[O-])cc1)N1CCN(c2ccc([N+](=O)[O-])cc2)CC1	.	.	.	/	/
O=[N+]([O-])c1cc2oc3c(c2c(C=NCc2ccccc2)c1O)CCCC3	.	.	.	/	/
O=C(NNC(=O)c1cccs1)c1ccccc1	.	.	.	/	/
COC(=O)[C@@]12C[C@@H](CC(=O)N3CCCC3)C(=O)N(Cc3ccccc3)C1=CCC(C)(C)C2	.	/	.	/	/
CCCCCN(C(=O)NC(=O)Nn1cnnc1)S(C)(=O)=O	+	.	.	.	.

Assay outcomes (PubChem)
